Here are results for 62 compounds from PubChem BioAssay AID2553 (Johns Hopkins Ion Channel Center, 2010).

The structures appear in SMILES notation. The campaign covered roughly 310,000 compounds. About 3,300 (1.1%) were called active.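 Rule for the calls: active = B-score under library mean minus 3 SD, initial fluorescence not abnormally high, positive integrated signal ratio; inactive = the rest.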 The list comes from a sample in which actives are over-represented; it also holds similar structures and randomly drawn compounds.

The target of this test is Short transient receptor potential channel 6 (Mus musculus) (UniProt Q61143). In words: mouse TRPC6 channel inhibitors, primary screen, cell-based, HEK293, membrane potential dye (AID 2553).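 For B-score: B-score derived from integrated fluorescence ratio over the kinetic read; more negative B-score means stronger inhibition of depolarization.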 The note with it: ACh-evoked depolarization, at 10 µM; stronger effect = lower value.
Sequence of Short transient receptor potential channel 6 (Mus musculus) (Q61143 whole entry, looked up): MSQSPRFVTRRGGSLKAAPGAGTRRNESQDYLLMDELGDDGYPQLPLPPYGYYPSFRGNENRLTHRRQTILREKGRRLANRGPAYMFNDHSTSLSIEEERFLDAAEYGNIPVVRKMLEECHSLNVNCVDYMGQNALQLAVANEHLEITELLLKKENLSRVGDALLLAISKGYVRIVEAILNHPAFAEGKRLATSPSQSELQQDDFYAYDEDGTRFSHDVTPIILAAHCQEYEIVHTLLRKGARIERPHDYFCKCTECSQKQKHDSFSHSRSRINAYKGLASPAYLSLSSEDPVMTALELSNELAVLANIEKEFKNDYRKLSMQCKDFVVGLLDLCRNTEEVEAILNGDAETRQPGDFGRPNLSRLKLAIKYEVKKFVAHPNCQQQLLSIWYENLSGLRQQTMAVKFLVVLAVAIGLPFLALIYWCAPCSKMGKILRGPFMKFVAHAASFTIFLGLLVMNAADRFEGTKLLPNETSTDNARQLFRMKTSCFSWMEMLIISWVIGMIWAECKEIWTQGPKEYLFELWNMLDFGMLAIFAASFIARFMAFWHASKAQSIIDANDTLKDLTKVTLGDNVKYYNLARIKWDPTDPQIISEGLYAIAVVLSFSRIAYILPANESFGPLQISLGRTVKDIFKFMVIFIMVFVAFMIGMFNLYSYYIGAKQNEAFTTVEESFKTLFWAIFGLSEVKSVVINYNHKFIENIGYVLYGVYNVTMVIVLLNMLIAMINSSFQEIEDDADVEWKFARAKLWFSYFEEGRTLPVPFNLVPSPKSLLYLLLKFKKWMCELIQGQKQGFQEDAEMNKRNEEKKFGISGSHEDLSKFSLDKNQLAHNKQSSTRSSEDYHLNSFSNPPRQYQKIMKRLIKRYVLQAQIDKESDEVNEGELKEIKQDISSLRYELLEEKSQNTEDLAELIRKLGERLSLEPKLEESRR
With `COc1cc(NC(=O)C2CC(c3ccccc3O)=NO2)c(OC)cc1Cl` (configuration not stated), the B-score entry was “inactive”.
Consider `CC(C)NC(=O)COCc1cc(-c2ccc3c(c2)OCO3)on1`, for which the B-score result was “inactive”.
Regarding `CCCCn1c(=O)c(C(C)=O)c(O)c2ccccc21`, the B-score result was “inactive”.
The same measure for `O=C(O)c1ccc(NC(=O)c2ccc(COc3ccc(Cl)cc3)o2)cc1`: -5.87 (active); for `O=C(CN1C(=O)CSC1=O)N1CCCC(Nc2ccc(F)cc2)C1` (configuration not stated): “inactive”; for `CCN(CC)CCn1cnc2c1c(=O)[nH]c(=O)n2Cc1ccccc1`: “inactive”.
The same measure for `Cc1ccc2nc(Nc3ccccc3)cc(C)c2c1`: “inactive”; for `COC(=O)c1ccccc1NC(=O)C1CC(=O)N(c2ccc(OC)cc2)C1` (configuration not stated): “inactive”.
In the case of `CCN(C(=O)COC(=O)c1ccc(COc2ccc3c(C)cc(=O)oc3c2)cc1)C1CCS(=O)(=O)C1` (configuration not stated) it was “inactive”; in that of `O=C(NCCc1c[nH]c2ccccc12)C1CCN(Cc2ccc(Br)cc2)CC1`, -5.11 (active); in that of `N#Cc1cccc(CSc2ncnc(N)n2)c1`, “inactive”.
For `CCC(=O)c1ccc(N2CCN(C(=O)c3cc([N+](=O)[O-])ccc3F)CC2)c(F)c1`, the B-score entry was “inactive”.
In the case of `CCC(C)NCCOCCOc1ccc(Br)cc1C` (configuration not stated) it was -5.27 (active); in that of `COc1ccc(CNC(=O)CN2CCC(n3nnc4cc(F)ccc43)CC2)cc1`, “inactive”.
In the case of `Cc1ccc2c(c1)N(CC(=O)N1CCCC(C)C1)C(=O)CO2` (configuration not stated) it was “inactive”; in that of `Cc1nc(/N=C(\N)NC(=O)NC2CCCCC2)nc2ccccc12`, “inactive”; in that of `O=C(NCc1ccccc1Cl)C(=O)NCC1CCCN1S(=O)(=O)c1cccs1` (configuration not stated), “inactive”.
In the case of `O=C1c2ccccc2C(=O)c2c1cccc2N1CCN(Cc2ccccc2)CC1` it was -9.75 (active); in that of `Cc1cc(O)c(C2(O)C(=O)Nc3ccccc32)cc1C` (configuration not stated), “inactive”; in that of `FC(F)(F)c1nc(-c2ccccc2)ncc1-c1nnnn1-c1ccccc1`, “inactive”.
For `OCCN1CCN(c2nnc(-c3ccccc3)c3ccccc23)CC1`, the B-score result is “inactive”.
As for `CC(=O)c1cc(C#N)c(SCC(=O)Nc2nccs2)nc1C`, the B-score entry was “inactive”.
The same measure for `O=C(Nc1ccc(Br)cc1F)C1CC(=O)N(C2CCCCC2)C1` (configuration not stated): “inactive”.
On to `Cc1cc(OCCCC(=O)NCCN2C(=O)S/C(=C\c3cccnc3)C2=O)ccc1Cl`, for which the B-score entry is “inactive”.
In the case of `COc1ccccc1C(CNC(=O)c1cccc(NS(=O)(=O)c2ccc(Br)cc2)c1)N(C)C` (configuration not stated) it was -5.61 (active); in that of `O=C(NCCc1ccccc1)c1ccc2c(c1)N(Cc1ccccc1)CCS2`, “inactive”; in that of `CCc1ccc(NC(=O)CS(=O)CC(=O)N2CCN(c3ccccc3F)CC2)cc1` (configuration not stated), “inactive”.
The same measure for `COc1cccc2c1OCC(CN1CCN(C3CCCCC3)C(CCO)C1)=C2` (configuration not stated): “inactive”.
On to `CCOC(=O)C1=NN(c2ccc(Cl)cc2)/C(=C/C2=NCCc3cc(OC)c(OC)cc32)S1`, for which the B-score was -5.5 (active).
The same measure for `CCS(=O)(=O)N1CCC(C(=O)N2CCN(c3ccccc3)CC2)CC1`: “inactive”.
The same measure for `COc1ccc(C(=O)C2CCCN(C(=O)c3cc(C)on3)C2)cc1F` (configuration not stated): “inactive”; for `COC(=O)Cn1c2ccc(C)cc2c2nc(C)sc21`: “inactive”; for `CCc1ccc(-c2cc(C(=O)NN3CCN(C)CC3)c3ccccc3n2)cc1`: -5.25 (active).
In the case of `CCOC(=O)C1=C(CN2CCc3ccccc32)NC(=O)NC1c1ccc(Cl)cc1` (configuration not stated) it was “inactive”; in that of `CC(Nc1nc(N2CCOCC2)nc2ccccc12)c1ccccc1` (configuration not stated), “inactive”; in that of `CC(C)(C)NCC(O)COc1cccc2[nH]c(=O)[nH]c12` (configuration not stated), “inactive”.
With `Cc1ccccc1Nc1scc(-c2ccc(Br)cc2)[n+]1-c1ccccc1C`, the B-score entry is “inactive”.
In the case of `COc1ccc(Br)cc1/C=N/n1c(C)nnc1C` it was -5.36 (active); in that of `CCOC(=O)c1sc2nc(C)[nH]c(=O)c2c1C`, “inactive”.
In the case of `CCOc1ccc(N2CC(C(=O)NCc3ccccn3)CC2=O)cc1` (configuration not stated) it was “inactive”; in that of `CCc1ccccc1NC(=O)CSc1nnc([C@@H](NC(=O)OC(C)(C)C)C(C)C)o1`, “inactive”.
`CCCCNC(=O)C1CCC(CNS(=O)(=O)c2ccc(NC(C)=O)cc2)CC1` (configuration not stated): the B-score entry was “inactive”.
In the case of `CC(C)c1ccc(NC2CCCN(C(=O)c3ccncc3)C2)cc1` (configuration not stated) it was “inactive”; in that of `Cc1cccc(NC(=S)NCCN(C2CCCCC2)C2CCCC2)c1`, -5.75 (active); in that of `Nc1nc(-c2ccccc2)cc(-c2ccccc2)n1`, “inactive”.
As to `Cc1ccc(S(=O)(=O)N2CCN(C(=O)c3ccc(-n4cncn4)c([N+](=O)[O-])c3)CC2)cc1`, the B-score result was “inactive”.
In the case of `Cc1ccc2[nH]cc(CCNC(=O)C3CCCCC3)c2c1` it was “inactive”.
In the case of `O=C(NCc1ccncc1)NC12CC3CC(CC(C3)C1)C2` it was “inactive”; in that of `COc1ccc(NC(=O)CCS(=O)(=O)c2cc3c(cc2Cl)NC(=O)CO3)cc1OC`, “inactive”.
Regarding `COc1ccc(S(=O)(=O)NCCOc2ccccc2)cc1F`, the B-score result was “inactive”.
In the case of `COc1ccccc1N(CC(=O)N/N=C(\C)c1ccccc1O)S(=O)(=O)c1ccc(C)cc1` it was “inactive”; in that of `CN(CC(=O)Nc1ccc(N2CCOCC2)cc1)CC(=O)Nc1ccccc1[N+](=O)[O-]`, “inactive”.
In the case of `Cc1cccc(-[n+]2c(-c3cccc(Br)c3)[nH]c3nc4ccccc4nc32)c1` it was -6.45 (active).
`CC(NC(=O)c1ccc(N2CCNCC2)c([N+](=O)[O-])c1)C12CC3CC(CC(C3)C1)C2` (configuration not stated): the B-score result was “inactive”.
The same measure for `CCc1ccccc1NC(=O)CN(c1ccc(OC)cc1OC)S(=O)(=O)c1ccccc1[N+](=O)[O-]`: “inactive”.
In the case of `Oc1c(Cl)cc(Cl)c(Cl)c1Cc1c(O)c(Cl)cc(Cl)c1Cl` it was -7.71 (active); in that of `Cc1cccc(N2CCN(C(C)C(=O)N3CCc4ccccc43)CC2)c1C` (configuration not stated), “inactive”; in that of `O=C(Nc1ccccc1[N+](=O)[O-])C1C(c2ccccc2)=C1c1ccccc1`, “inactive”.
The same measure for `CC(C)CCNc1nc(N2CCCC2)c2c(c1C#N)CCN(C)C2`: -6.63 (active); for `CCOc1ccc(C2c3[nH]c4ccccc4c3CCN2Cc2cccn2-c2ncccn2)cc1` (configuration not stated): “inactive”.
In the case of `COCc1ccc(CN2CCC(Oc3ccc(C(=O)NCc4ccccn4)cc3)CC2)o1`, the B-score entry was “inactive”.
The same measure for `COc1ccc(Cc2nnc(SCC(=O)N(c3ccccc3)C(C)C)n(N)c2=O)cc1`: “inactive”.
